From PubChem BioAssay AID652040 (Broad Institute, 2013) come the findings set out here.

This experiment in a line: off-target signal loss in HeLa-CEM21 co-culture – HeLa F-luc CTL cells, cherry-picked, counter-screen for HIV-1 Env fusion inhibitor project, dose response (AID 652040).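 Note: 0% = median of neutral control wells and -100% = doxycycline 40 µg/mL wells; more negative values mean stronger loss of luciferase signal.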

Each structure is given as a SMILES string. Entries with a potency or affinity are not part of this list. Calls of active or inactive are those of the source.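 Rule for the calls: active = falling luciferase signal whose fitted half-maximal concentration is at most twice the top tested dose; inconclusive = flat inhibition between 30 and 70% or a poor curve fit; inactive = the rest.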

For the compound `Cc1cc(Cl)c(S(=O)(=O)N2CCCC2)cc1OCC(=O)NC1CCCCC1`, the outcome was inactive.
With `O=C(Nc1nc(COc2ccccc2)cs1)C12CC3CC(CC(C3)C1)C2`, the compound was called inactive.
Consider `CC(C)OCCCNc1ncnc2c1[nH]c1ccccc12`, for which the call was inactive.
Turning to `Cc1nc2ccc(NC(=O)c3cc(S(=O)(=O)N(C)c4ccccc4)ccc3Cl)cc2s1`, the outcome was inactive.
Take `COc1cccc(CNc2nc(NCc3ccccc3OC)nc3ccsc23)c1`: the compound was classed as inactive.
Take `CCCCOCCCNc1ncnc2c1[nH]c1ccccc12`: the outcome was inactive.
`Cc1ccc(NS(=O)(=O)c2cc(C(=O)N(C)C3CCN(C)CC3)ccc2Cl)cc1Cl`: the outcome was inactive.
Turning to `CC(=O)Nc1ccc(C(=O)OCC(=O)NC(=O)NCc2ccccc2)cc1`, the compound was classed as inactive.
Consider `COC(=O)[C@H](Cc1ccccc1)NC(=O)Cn1cnc(C(=O)Nc2ccc(C)c(C)c2)n1`, for which the compound was classed as inactive.
In the case of `COc1ccc2[nH]c3c(N4CCC(O)(c5cccc(C(F)(F)F)c5)CC4)ncnc3c2c1`, the outcome was inactive.
On the same count and under the same terms, the entry for `CCCc1cc(=O)n2[nH]cc(-c3ccc(Cl)cc3)c2n1` is “inactive”; for `N#Cc1c(NCc2ccccc2)ccnc1NCc1cccnc1` it is “inactive”; for `COc1ccc(-c2cc(C(=O)NNC(=S)NC(=O)c3c(-c4ccccc4)noc3C)[nH]n2)cc1` it is “inactive”.
Take `Nc1nonc1C(=O)NCCNCc1c(OCc2ccccc2F)ccc2ccccc12`: the call was inactive.
For `c1ccc2c(c1)ncn2CCCCOc1ccc2c(c1)CCC2`, the compound was classed as inactive.
`COc1ccc(NS(=O)(=O)c2ccc3c(c2)OCCO3)cc1OC`: the call was inactive.
Consider `O=C(CC1C(=O)NCCN1Cc1cccc(F)c1)NC1CCCCC1` (centres undefined), for which the call was inactive.
For `c1ccc2c(c1)CCN(c1ncnc3c1[nH]c1ccccc13)C2`, the result was inactive.
Take `c1ccc2c(c1)OCC(CNc1ncnc3nc[nH]c13)O2` (centres undefined): the outcome was inactive.
On to `CCCCCCCCN1C(=O)[C@H](CC(=O)NCc2cccs2)C[C@@]2(C(=O)OCC)CCCC=C12`, for which the compound was called inactive.
Turning to `CC(=O)OC1c2ccccc2C(=O)N1c1ccccc1C` (centres undefined), the call was inactive.
As for `CCC12CN(S(=O)(=O)c3ccc(C)cc3)CC(CC)(CN(S(=O)(=O)c3ccc(C)cc3)C1)C2=O`, the result was inactive.
For the compound `CCOc1ccccc1C(=O)NCC(=O)NNC(=O)CN(C)S(=O)(=O)c1ccc(Cl)cc1`, the call was inactive.
For the compound `COc1ccc(-c2cc(C3CCN(c4cc(Cl)nc(N)n4)CC3)[nH]n2)cc1`, the call was inactive.
Take `Cc1ccc(S(=O)(=O)NCC(=O)OCC(=O)NCc2ccc3c(c2)OCO3)cc1`: the compound was called inactive.
On to `O=C(Nc1cccn(Cc2c(Cl)cccc2Cl)c1=O)c1ccc(Cl)cc1`, for which the call was inactive.
Same read-out and setting: the entry for `COc1ccc(S(=O)(=O)N2CCCCC2)cc1NC(=O)CN(Cc1ccco1)Cc1ccco1` is “inactive”; for `CCOC(=O)C1CCCN(Cc2nc(N)nc(Nc3ccc(OC)cc3)n2)C1` (centres undefined) it is “inactive”; for `COC(=O)C1CCN(C(=O)COC(=O)c2cc(S(=O)(=O)N3CCOCC3)ccc2C)CC1` it is “inactive”.
As to `Cc1cc(Cl)c(S(=O)(=O)N2CCSCC2)cc1OCC(=O)NC1CCCCC1`, the call was inactive.
Consider `O=C(Nc1ccc(S(=O)(=O)N2CCN(Cc3ccccc3)CC2)cc1)c1cnccn1`, for which the outcome was inactive.
For the compound `CCCn1c(Nc2nc3ccccc3n2C)nc2ccccc21`, the result was inactive.
`CCOC(=O)C(C)Oc1cccc2c(=O)n(CC(=O)NCCc3ccc(OC)c(OC)c3)ccc12` (centres undefined): the compound was called inactive.
For `O=C(CCNC(=O)c1ccc(Br)cc1)NNC(=O)COc1ccccc1F`, the outcome was inactive.
Take `O=C(CNC(=O)c1cccc(-n2cccc2)c1)Nc1ccccc1Br`: the result was inactive.
For the compound `Cc1ccccc1S(=O)(=O)NC(=O)C1(C)CCN1C(=O)CCc1ccc(Cl)cc1Cl` (centres undefined), the result was inactive.
On the same count and under the same terms, the entry for `N#Cc1ccc(CSc2nnc(COc3ccccc3)n2-c2ccccc2)cc1` is “inactive”.
For the compound `O=C(c1cc(COc2cccc(C(F)(F)F)c2)on1)N1CCC(c2ccncc2)CC1`, the outcome was inactive.
With `COCC(C)n1c(-c2ccc3c(c2)NC(=O)CO3)csc1=Nc1ccc(OC(F)F)cc1` (centres undefined), the compound was called inactive.
With `N#Cc1ccc(CN2CCN(C(=O)CNC(=O)Cc3cccc4ccccc34)CC2)cc1`, the compound was classed as inactive.
For the compound `COCCCn1c(-c2ccc(S(=O)(=O)N3CCOCC3)cc2)csc1=Nc1ccccc1`, the compound was called inactive.
Regarding `CC1CCN(S(=O)(=O)c2cc(C(=O)N3CCN(c4ccccc4)CC3)ccc2Br)CC1`, the outcome was inactive.
As for `CC(=O)C1=C(C)NC(=S)NC1c1ccccc1` (centres undefined), the result was inactive.
Turning to `CCc1ccc(C(=O)CN2C(=O)NC(C)(c3ccc(C)cc3)C2=O)cc1` (centres undefined), the outcome was inactive.
Take `CCCc1cc(C(=O)NCc2ccc(OC)cc2)no1`: the call was inactive.
Regarding `CC1CCC(C(C)C)C(OC(=O)Cn2c(-c3ccc(Cl)cc3)[n+](C)c3ccccc32)C1` (centres undefined), the activity change, negative = inhibition was 55.5% [at 8 µM] (inactive).
As to `COc1ccc(CCNC(=O)COC(=O)c2cccn2C)cc1`, the compound was classed as inactive.
The same measure, in the same setting: the entry for `CCN1CCN(S(=O)(=O)c2ccc(Cl)c(C(=O)Nc3ccccc3N3CCCC3)c2)CC1` is “inactive”; for `Cc1ccc(-c2nnc(N3CCN(C(=O)COc4ccccc4)CC3)c3ccccc23)cc1` it is “inactive”; for `COc1ccc(C)cc1NC(=O)CCNS(=O)(=O)c1ccc2c(c1)CC(C)N2C(C)=O` (centres undefined) it is “inactive”.
Consider `CSc1ncccc1C(=O)OCC(=O)Nc1ccc(C)c(S(=O)(=O)N2CCOCC2)c1`, for which the outcome was inactive.
Regarding `C[C@H](CO)N1C[C@H](C)[C@@H](CN(C)C(=O)NC2CCCCC2)Oc2c(cccc2N(C)C)C1=O`, the compound was called inactive.
Still for that read-out and setting: the entry for `COc1ccc(C(O)c2nc3ccccc3n2C)cc1OC` (centres undefined) is “inactive”; for `Cc1cccc(C)c1NC(=O)N1CCN(c2nc3ccccc3s2)CC1` it is “inactive”; for `C=CCOc1c(Br)cc(CNc2ccc(NC(=O)C(C)C)c(OC)c2)cc1OC` it is “inactive”.
Consider `C=CCNc1nc2c(c(=O)n(C)c(=O)n2C)n1CCCCCC`, for which the call was inactive.
For `Cc1nc2ccccc2c2oc(C(=O)NCc3ccc4c(c3)OCO4)cc12`, the compound was called inactive.
As to `COc1ccccc1CN(C)C(=O)CN1CCN(C(=O)c2cccs2)CC1`, the compound was called inactive.
Consider `O=C(NCc1ccccc1)[C@@H]1CCCN1C(=O)[C@@H]1CCCN1C(=O)c1cccc2ccccc12`, for which the compound was called inactive.
For `CS(=O)(=O)N1CCN(c2ccccc2NC(=O)C(c2ccccc2)c2ccccc2)CC1`, the result was inactive.
On to `O=C(NCCCN1CCc2ccccc2C1)Nc1ccc(Cl)cc1`, for which the outcome was inactive.
Turning to `COc1cc(-c2c(-c3cc(OC)c(OC)c(OC)c3)noc2C)ccc1F`, the call was inactive.
For the compound `CCn1ncc(C2=NOC(C(=O)Nc3ccc(C)cc3)C2)c1C` (centres undefined), the result was inactive.
Regarding `CCc1nc(N2CCCCC2)c2oc3ccccc3c2n1`, the compound was called inactive.
The same measure, in the same setting: the entry for `NC(=S)c1ccc(OCCCc2ccccc2)cc1` is “inactive”; for `CCCCn1c(CN(C)Cc2ccccc2)nc2c1c(=O)n(C)c(=O)n2C` it is “inactive”.
The same measure, in the same setting: the entry for `CN1CC(c2ccccc2)C2(SC(=S)N(Cc3ccco3)C2=O)C12C(=O)Nc1ccccc12` (centres undefined) is “inactive”; for `O=C(Nc1cc2c3c(c1)CC(=O)N3CCC2)c1ccc(Cl)cc1` it is “inactive”; for `O=C(NCCCc1nc2ccccc2[nH]1)c1ccco1` it is “inactive”.
Same read-out and setting: the entry for `c1csc(CNc2ncnc3sccc23)c1` is “inactive”; for `CC(=O)c1c(C)[nH]c(C(=O)OCC(=O)Nc2ccc(Cl)c(S(=O)(=O)N(C)C)c2)c1C` it is “inactive”.
On to `COc1ccc(CCNC(=O)C2CCCN(Cc3nc(-c4cccc(Cl)c4)oc3C)C2)cc1OC` (centres undefined), for which the compound was classed as inactive.
As to `CCn1c(/C=C/N(C)c2ccccc2)[n+](CC)c2ccc(Cl)cc21`, the compound was called inactive.
For the compound `O=C(NCc1ccccc1)c1ccc(C(=O)NCc2ccccc2)cc1`, the result was inactive.
Consider `CC1CCCCN1S(=O)(=O)c1ccc(C(=O)Nc2nnc(-c3cccs3)o2)cc1` (centres undefined), for which the result was inactive.
In the case of `Nc1c(S(=O)(=O)c2ccccc2)cnc2c(-c3ccc(F)cc3)cnn12`, the outcome was inactive.
Regarding `O=C(Nc1nc(-c2ccc3c(c2)OCO3)cs1)c1ccncc1`, the call was inactive.
`Cc1ccc(NC(=O)c2ccc(CN3CCc4ccccc4C3)cc2)cc1`: the outcome was inactive.
Turning to `O=C(Nc1cccc(C(F)(F)F)c1)c1ccc(Cn2cc(Br)cn2)o1`, the compound was called inactive.
